Source: PubChem BioAssay (Tox21)
Records with an inconclusive call do not appear. Active and inactive are the calls of the source. Unless noted, calls come from the whole dose curve; as a rule, active = well fitted curve in the direction sought with a large enough effect in the repeat runs; inconclusive = weak or mixed curves; inactive = no such curve, though single readings can be large; an effect the other way counts as inactive or inconclusive.

Assays:
[1] = A CellTox Green Cytotoxicity Assay to monitor cytotoxicity in HepG2 cells - 8 hour (AID 1224890); note: nearly all actives have a fitted effect of over 45% in size
How it was run: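 Cells and non-lytic dye reagent are dispensed together (600 HepG2 cells/well) and incubated 5 h before DMSO compound transfer. Kinetic fluorescence is then recorded in the same wells during 40 h at 37 C.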

[2] = qHTS assay to identify small molecule antagonists of the estrogen receptor alpha (ER-alpha) signaling pathway using the BG1 cell line in the presence of 0.1 nM 17-beta-estradiol - cell viability counter screen (AID 1259241); note: nearly all actives have a fitted effect of over 40% in size
How it was run: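 Following 5 days in phenol red-free medium with charcoal-stripped serum, VM7Luc4E2 cells received test compounds alongside 0.1 nM 17beta-estradiol (final) at 37C for 22 hr. Live cells were then quantified via protease-substrate fluorescence.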

[3] = qHTS assay to identify small molecule antagonists of the androgen receptor (AR) signaling pathway using the MDA cell line in the presence of 0.5 nM R1881 - cell viability counter screen (AID 1259242); note: nearly all actives have a fitted effect of over 45% in size
How it was run: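 Steps: plate MDA-kb2 cells, rest 5 hr at 37C without CO2; pin in compounds in DMSO; add R1881 to 0.5 nM final; incubate 16 hr; add CellTiter-Fluor, 30 min; read fluorescence.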

[4] = molecular target: Androgen receptor (Homo sapiens) (UniProt P10275); test: qHTS assay to identify small molecule antagonists of the androgen receptor (AR) signaling pathway using the MDA cell line in the presence of 0.5 nM R1881 (AID 1259243); note: nearly all actives have a fitted effect of over 50% in size
Chain of Androgen receptor (Homo sapiens) (P10275 whole entry, looked up): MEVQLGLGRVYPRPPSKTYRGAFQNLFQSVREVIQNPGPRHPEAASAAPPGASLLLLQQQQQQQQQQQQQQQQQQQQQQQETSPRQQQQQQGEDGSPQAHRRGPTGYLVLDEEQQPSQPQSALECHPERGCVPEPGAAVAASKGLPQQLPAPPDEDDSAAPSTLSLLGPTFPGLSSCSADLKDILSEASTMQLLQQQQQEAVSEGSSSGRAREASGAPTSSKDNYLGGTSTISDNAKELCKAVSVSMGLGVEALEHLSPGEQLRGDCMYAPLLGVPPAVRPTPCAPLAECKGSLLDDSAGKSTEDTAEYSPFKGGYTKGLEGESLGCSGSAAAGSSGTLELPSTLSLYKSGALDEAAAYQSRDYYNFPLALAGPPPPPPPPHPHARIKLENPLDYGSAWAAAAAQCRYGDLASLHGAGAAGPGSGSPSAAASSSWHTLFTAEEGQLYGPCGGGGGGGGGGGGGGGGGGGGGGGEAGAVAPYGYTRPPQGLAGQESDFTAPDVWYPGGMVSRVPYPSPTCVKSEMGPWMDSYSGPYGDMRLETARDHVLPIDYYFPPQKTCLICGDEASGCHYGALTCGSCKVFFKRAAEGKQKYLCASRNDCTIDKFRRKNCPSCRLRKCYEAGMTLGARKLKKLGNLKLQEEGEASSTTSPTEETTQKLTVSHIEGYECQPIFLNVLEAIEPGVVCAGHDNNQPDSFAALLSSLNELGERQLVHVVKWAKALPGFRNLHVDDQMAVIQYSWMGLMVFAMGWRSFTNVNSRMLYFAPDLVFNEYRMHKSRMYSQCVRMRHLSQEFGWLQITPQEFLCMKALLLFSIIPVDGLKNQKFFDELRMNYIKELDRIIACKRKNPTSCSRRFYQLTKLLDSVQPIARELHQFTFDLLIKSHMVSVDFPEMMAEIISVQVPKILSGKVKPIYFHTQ
How it was run: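 Stably transfected MDA-kb2 cells express luciferase from an MMTV promoter bearing both AR and GR response elements. Compounds plus 0.5 nM R1881 (final) were incubated 16 hr at 37C without CO2, then luminescence measured.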

[5] = molecular target: Estrogen receptor (Homo sapiens) (UniProt P03372); test: qHTS assay to identify small molecule antagonists of the estrogen receptor alpha (ER-alpha) signaling pathway using the BG1 cell line in the presence of 0.1 nM 17-beta-estradiol (AID 1259244); note: nearly all actives have a fitted effect of over 50% in size
Chain of Estrogen receptor (Homo sapiens) (P03372 whole entry, looked up): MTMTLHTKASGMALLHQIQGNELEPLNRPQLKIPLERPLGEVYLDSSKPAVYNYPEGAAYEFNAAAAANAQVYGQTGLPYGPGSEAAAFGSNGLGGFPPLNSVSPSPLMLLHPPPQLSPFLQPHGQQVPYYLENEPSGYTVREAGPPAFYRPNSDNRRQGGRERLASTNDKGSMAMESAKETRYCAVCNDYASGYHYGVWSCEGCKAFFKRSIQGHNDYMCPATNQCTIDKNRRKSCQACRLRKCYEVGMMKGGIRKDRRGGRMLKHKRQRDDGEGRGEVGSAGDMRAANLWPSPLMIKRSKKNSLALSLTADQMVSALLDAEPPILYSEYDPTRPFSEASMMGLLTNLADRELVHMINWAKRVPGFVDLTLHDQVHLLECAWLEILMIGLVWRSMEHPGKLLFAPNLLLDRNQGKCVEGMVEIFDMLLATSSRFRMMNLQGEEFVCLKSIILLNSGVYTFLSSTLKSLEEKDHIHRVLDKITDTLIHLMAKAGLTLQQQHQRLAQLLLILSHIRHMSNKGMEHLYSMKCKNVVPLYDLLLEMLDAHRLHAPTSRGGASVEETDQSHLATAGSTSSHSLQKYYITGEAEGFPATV
How it was run: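 Antagonist mode: compounds in DMSO are pinned onto VM7Luc4E2 reporter cells, 0.1 nM final 17beta-estradiol is added, and after 22 h at 37C luciferase luminescence is measured with ONE-Glo.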

[6] = qHTS assay to identify small molecule HDAC inhibitors (AID 1259364);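 note: wild-type HCT-116 cells with endogenous class I/II HDAC activity; top concentration of the series differs between compounds; nearly all actives have a fitted effect of over 45% in size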
How it was run: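 Cells (HCT-116, wild type) are seeded at 1,500 per well, incubated overnight, treated with compound in DMSO for 2 hr, then developed with HDAC-Glo I/II reagent for 30 min at room temperature.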

[7] = qHTS assay to identify small molecule HDAC inhibitors - cell viability counter screen (AID 1259365); note: series mostly up to about 92 µM; nearly all actives have a fitted effect of over 50% in size
How it was run: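 HCT-116 wild-type, overnight attachment; 2hr drug exposure, 37C; CellTiter-Glo luminescent ATP readout after 30min RT.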

[8] = qHTS assay to identify small molecule agonists of the sonic hedgehog signaling (Shh) pathway - cell viability counter screen (AID 1259366); note: nearly all actives have a fitted effect of over 50% in size
How it was run: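 Compounds in DMSO were pin-transferred onto 3T3 Gli1-Luc cells that had settled 4hr; plates then stood 24hr at 37C and 5% CO2. One hour before the end, CellTiter-Fluor was added and fluorescence recorded.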

[9] = qHTS assay to identify small molecule antagonists of the sonic hedgehog signaling (Shh) pathway - cell viability counter screen (AID 1259367); note: nearly all actives have a fitted effect of over 55% in size
How it was run: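 Fluorescence read-out (CellTiter-Fluor, 1 hr at 37C) taken after 23 hr compound treatment of 3T3 Gli1-Luc cells stimulated with conditioned medium. Cells were seeded at 2,000 per well and pre-incubated 4 hr.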

[10] = qHTS assay to identify small molecule phospholipidosis (PLD) inducers (AID 1259344; active = well fitted curve in the direction sought with a large enough effect; an effect the other way counts as inactive or inconclusive)
How it was run: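 Read-out is LipidTOX Red fluorescence (ex 595/em 615) imaged in HepG2 cells after 24 h compound exposure at 37 C, with Hoechst nuclear counterstain (ex 352/em 461) allowing per-cell normalisation.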
% is set by controls: 0 for no effect and ±100 for the full control effect.

O=C1CC2(CCCC2)CC(=O)N1
inactive: Potency [1] | outcome [2] | outcome [3] | Potency [4] | outcome [5] | Potency [6] | outcome [7] | Potency [8] | outcome [9]

COc1cc(O)cc(O)c1
inactive: Potency [1] | outcome [2] | outcome [3] | outcome [5] | Potency [10] | Potency [6] | outcome [7] | Potency [8] | outcome [9]

CC(C)CCCC(C)NCCC(C)C (stereo not given)
inactive: Potency [1] | outcome [2] | outcome [3] | Potency [4] | outcome [5] | Potency [6] | outcome [7] | Potency [8] | outcome [9]

O=C(O)c1ccccc1-c1ccc(C(F)(F)F)cc1
inactive: Potency [1] | outcome [2] | outcome [3] | outcome [5] | Potency [10] | Potency [6] | outcome [7] | Potency [8] | outcome [9]

CN(C)CCn1nnnc1SCC1=C(C(=O)O)N2C(=O)[C@@H](NC(=O)Cc3csc(N)n3)[C@H]2SC1
inactive: Potency [1] | outcome [2] | outcome [3] | Potency [4] | Potency [10] | Potency [6] | outcome [7] | Potency [8] | outcome [9]

C[N+](C)(C)CC[N+]1(C)Cc2c(Cl)c(Cl)c(Cl)c(Cl)c2C1
inactive: Potency [1] | outcome [2] | outcome [3] | outcome [5] | Potency [10] | Potency [6] | outcome [7] | Potency [8] | outcome [9]

O=S(=O)(O)c1ccccc1O
inactive: Potency [1] | outcome [2] | outcome [3] | Potency [4] | outcome [5] | Potency [6] | outcome [7] | Potency [8] | outcome [9]

CCc1cc(S(=O)(=O)O)c2cc(C(C)C)cccc1-2
inactive: Potency [1] | outcome [2] | outcome [3] | outcome [5] | PLD induction [10] -3.58% [at 7.66 µM] | Potency [6] | outcome [7] | Potency [8] | outcome [9]

O=C(CCOCCOCCOCCOCCC(=O)Nc1c(I)cc(I)c(C(=O)O)c1I)Nc1c(I)cc(I)c(C(=O)O)c1I
inactive: Potency [1] | outcome [2] | outcome [3] | Potency [4] | outcome [5] | Potency [6] | outcome [9]

O=c1[nH]c(=O)n([C@H]2O[C@H](CO)[C@@H](O)[C@@H]2O)cc1/C=C\Br
inactive: Potency [1] | outcome [2] | outcome [3] | Potency [4] | outcome [5] | Potency [6] | outcome [7] | Potency [8] | outcome [9]

CC1CCN(CCCC(=O)c2ccc(F)cc2)CC1
inactive: Potency [1] | outcome [2] | outcome [3] | outcome [5] | Potency [10] | Potency [6] | outcome [7] | Potency [8] | outcome [9]

NS(=O)(=O)c1cc2c(cc1Cl)NC(CSCc1ccccc1)=NS2(=O)=O
inactive: Potency [1] | outcome [2] | outcome [3] | outcome [5] | Potency [10] | Potency [6] | outcome [7] | Potency [8] | outcome [9]

CC(C)CCCCCCN
inactive: Potency [1] | outcome [2] | outcome [3] | Potency [4] | outcome [5] | Potency [6] | outcome [7] | Potency [8] | outcome [9]

Nc1[nH]c(=O)ncc1F
inactive: Potency [1] | outcome [2] | outcome [3] | outcome [5] | Potency [10] | Potency [6] | outcome [7] | Potency [8] | outcome [9]

NC(N)=NS(=O)(=O)c1ccc(N)cc1
inactive: Potency [1] | outcome [2] | outcome [3] | Potency [4] | outcome [5] | Potency [10] | Potency [6] | outcome [7] | Potency [8] | outcome [9]

CCCOCC(C)OCC(C)O (stereo not given)
inactive: Potency [1] | outcome [2] | outcome [3] | Potency [4] | Potency [6] | Potency [8] | outcome [9]

CCCCCCOC(=O)c1ccccc1O
inactive: Potency [1] | outcome [2] | outcome [3] | Potency [4] | outcome [5] | Potency [6] | outcome [7] | Potency [8] | outcome [9]

CCN1CCN(c2cc3c(cc2F)c(=O)c(C(=O)O)cn3C2CC2)CC1
inactive: Potency [1] | outcome [2] | outcome [3] | Potency [4] | Potency [10] | Potency [6] | outcome [7] | Potency [8] | outcome [9]

Cc1c(F)cc2c(=O)c(C(=O)O)cn3c2c1CCC3C (stereo not given)
inactive: Potency [1] | outcome [2] | outcome [3] | Potency [4] | outcome [5] | Potency [6] | outcome [7] | outcome [9]

CCN(CC)S(=O)(=O)c1ccc(C(=O)O)cc1
inactive: Potency [1] | outcome [2] | outcome [3] | outcome [5] | Potency [10] | Potency [6] | outcome [7] | Potency [8] | outcome [9]

CCCC(C)CO (stereo not given)
inactive: Potency [1] | outcome [2] | outcome [3] | Potency [4] | Potency [6] | outcome [7] | Potency [8] | outcome [9]

CCCCc1ccc2cccc(S(=O)(=O)O)c2c1
inactive: Potency [1] | outcome [2] | outcome [3] | Potency [4] | outcome [5] | Potency [6] | outcome [7] | outcome [9]

NCC[C@H](O)C(=O)N[C@@H]1C[C@H](N)[C@@H](O[C@H]2O[C@H](CN)[C@@H](O)[C@H](O)[C@H]2O)[C@H](O)[C@H]1O[C@H]1O[C@H](CO)[C@@H](O)[C@H](N)[C@H]1O
inactive: cytotoxicity increase [1] -0.472% [at 0.29 µM] | activity change, negative = cytotoxicity [2] 7.28% [at 0.349 µM] | viability change, negative = cytotoxic [3] 0.273% [at 0.349 µM] | activity, negative = inhibition [4] 0.695% [at 0.349 µM] | activity change, negative = inhibition [5] 9.86% [at 0.349 µM] | Potency [10] | activity change, negative = inhibition [6] 5.91% [at 0.349 µM] | activity change, negative = cytotoxicity [7] 1.82% [at 0.349 µM] | viability change, negative = cytotoxic [8] 2.12% [at 0.349 µM] | viability change, negative = cytotoxic [9] 1.11% [at 0.349 µM]

CC(C)[N+](C)(C)CC(O)COc1cccc2ccccc12 (stereo not given)
inactive: Potency [1] | outcome [2] | outcome [3] | outcome [5] | Potency [10] | Potency [6] | outcome [7] | outcome [9]
